Experimental data published in PubChem BioAssay (EPA / NIEHS).
Active and inactive are the calls of the source. How the source made its calls: active means hit-call score of the fitted dose curve at least 0.9, where 1 is the maximum; inactive means score below 0.9.

Assays:
Conditions in all cases: mRNA level, 48 h; actives raise or lower the signal
[1] = read-out: flavin-containing dimethylaniline monooxygenases 3 (FMO3), FMO3 (gene 2328); test: LTEA_HepaRG_FMO3: Life Technologies and Expression Analysis (LTEA) Assay for flavin-containing dimethylaniline monooxygenases 3 (FMO3) using HepaRG (AID 2283453);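 on AC50: differentiated human HepaRG liver cells in serum-free induction medium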
Outline: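 Eight-point concentration-response in serum-free HepaRG cultures (top 100 uM, 0.5% DMSO, 48 h). Read-out: FMO3 mRNA level normalized to three endogenous control genes, fitted bidirectionally versus vehicle.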

[2] = read-out: Cytochrome P450 (CYP1A1), CYP1A1 (gene 1543); test: LTEA_HepaRG_CYP1A1: Life Technologies and Expression Analysis (LTEA) Assay for Cytochrome P450 (CYP1A1) using HepaRG (AID 2283454)
Outline: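 Using HepaRG cultures with 0.5% DMSO as vehicle, eight-concentration exposures (max 100 uM) lasted 48 h. Transcript levels were measured by TaqMan qRT-PCR and normalized to ACTB, GAPDH and POLR2A.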

[3] = read-out: CFLAR gene, CFLAR (gene 8837); test: LTEA_HepaRG_CFLAR: Life Technologies and Expression Analysis (LTEA) Assay for CFLAR gene using HepaRG (AID 2283455)
Outline: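 qRT-PCR read-out (Fluidigm/TaqMan) of CFLAR mRNA, normalized to three housekeeping genes, in differentiated human HepaRG cells after 48 h chemical exposure; 8-point half-log series from 100 uM in 0.5% DMSO; bidirectional curve fitting versus DMSO.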

[4] = read-out: Forkhead box O1 (FOXO1), FOXO1 (gene 2308); test: LTEA_HepaRG_FOXO1: Life Technologies and Expression Analysis (LTEA) Assay for Forkhead box O1 (FOXO1) using HepaRG (AID 2283456)
Outline: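 HepaRG, 48 h exposure, 8-pt half-log series from 100 uM in 0.5% DMSO, duplicates; Fluidigm qRT-PCR mRNA, housekeeping-normalised; bidirectional fit vs DMSO baseline.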

[5] = read-out: growth arrest and DNA damage 45 (GADD45A), GADD45A (gene 1647); test: LTEA_HepaRG_GADD45A: Life Technologies and Expression Analysis (LTEA) Assay for growth arrest and DNA damage 45 (GADD45A) using HepaRG (AID 2283458)
Outline: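 HepaRG, 48 h exposure, 8 conc. (top 100 uM, half-log steps), 0.5% DMSO vehicle, duplicates. Read-out: qRT-PCR mRNA level, housekeeping-normalized (ACTB/GAPDH/POLR2A). Curves fit bidirectionally vs DMSO baseline.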

[6] = read-out: Forkhead box O3 (FOXO3), FOXO3 (gene 2309); test: LTEA_HepaRG_FOXO3: Life Technologies and Expression Analysis (LTEA) Assay for Forkhead box O3 (FOXO3) using HepaRG (AID 2283459)
Outline: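 qRT-PCR readout of FOXO3 transcript, normalized to three housekeeping genes (ACTB, GAPDH, POLR2A); gain or loss fitted against 0.5% DMSO vehicle. HepaRG cells, 48 h chemical exposure, 8-point half-log series, top 100 uM.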

[7] = read-out: ABC Transporter (ABCB1), ABCB1 (gene 5243); test: LTEA_HepaRG_ABCB1: Life Technologies and Expression Analysis (LTEA) Assay for ABC Transporter (ABCB1) using HepaRG (AID 2283460)
Outline: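 HepaRG, 48 h exposure, 8-pt half-log series from 100 uM, 0.5% DMSO vehicle, duplicates. Readout: ABCB1 transcript by Fluidigm TaqMan qRT-PCR, housekeeping-normalized; bidirectional curve fit vs DMSO baseline.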

[8] = read-out: growth arrest and DNA damage 45 (GADD45B), GADD45B (gene 4616); test: LTEA_HepaRG_GADD45B: Life Technologies and Expression Analysis (LTEA) Assay for growth arrest and DNA damage 45 (GADD45B) using HepaRG (AID 2283461)
Outline: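 Human HepaRG monolayers receive chemicals for 48 h at eight half-log concentrations, highest 100 uM, in 0.5% DMSO. Expression is measured by TaqMan qRT-PCR and normalized to ACTB, GAPDH and POLR2A.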

[9] = read-out: ABC Transporter (ABCC3), ABCC3 (gene 8714); test: LTEA_HepaRG_ABCC3: Life Technologies and Expression Analysis (LTEA) Assay for ABC Transporter (ABCC3) using HepaRG (AID 2283462)
Outline: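 Transcriptional change of ABCC3 in HepaRG after 48 h treatment, determined by qRT-PCR normalized to endogenous controls. Concentrations spanned eight half-log steps to 100 uM in 0.5% DMSO.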

[10] = read-out: ABC Transporter (ABCC2), ABCC2 (gene 1244); test: LTEA_HepaRG_ABCC2: Life Technologies and Expression Analysis (LTEA) Assay for ABC Transporter (ABCC2) using HepaRG (AID 2283464)
Outline: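 After plating and 48 h culture, HepaRG medium is replaced with serum-free induction medium and chemicals are added (8 concentrations, max 100 uM, 0.5% DMSO) for 48 h. Total RNA then undergoes qRT-PCR for ABCC2 with housekeeping normalization.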

[11] = read-out: Broad substrate specificity ATP-binding cassette transporter ABCG2 (Homo sapiens) (UniProt Q9UNQ0); test: LTEA_HepaRG_ABCG2: Life Technologies and Expression Analysis (LTEA) Assay for ABC Transporter (ABCG2) using HepaRG (AID 2283465)
Outline: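 HepaRG, 48 h exposure, 8-pt half-log series from 100 uM, 0.5% DMSO vehicle, duplicates. Readout: ABCG2 transcript by qRT-PCR (Fluidigm array), housekeeping-normalized; bidirectional curve fit relative to DMSO baseline.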

[12] = read-out: ATP-citrate lyase (ACLY), ACLY (gene 47); test: LTEA_HepaRG_ACLY: Life Technologies and Expression Analysis (LTEA) Assay for ATP-citrate lyase (ACLY) using HepaRG (AID 2283466)
Outline: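 qRT-PCR readout of ACLY transcript after 48 h chemical treatment of HepaRG cells; expression normalized to three housekeeping genes. Eight-point half-log series, highest 100 uM, 0.5% DMSO vehicle. Gain or loss fitted against DMSO baseline.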

[13] = read-out: Alkaline Phosphatase, Placental (ALPP) gene, ALPP (gene 250); test: LTEA_HepaRG_ALPP: Life Technologies and Expression Analysis (LTEA) Assay for Alkaline Phosphatase, Placental (ALPP) gene using HepaRG (AID 2283468);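 on AC50: differentiated human HepaRG liver cells in serum-free induction medium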
Outline: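 Using human liver HepaRG cells, chemicals are tested in duplicate over 48 h at half-log concentrations topping at 100 uM; phenobarbital 1 mM serves as induction control. ALPP mRNA change by qRT-PCR, bidirectional fit against vehicle.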

[14] = read-out: Bcl-2 (BAD) gene, BAD (gene 572); test: LTEA_HepaRG_BAD: Life Technologies and Expression Analysis (LTEA) Assay for Bcl-2 (BAD) gene using HepaRG (AID 2283469)
Outline: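 HepaRG, 48 h exposure, 8-pt half-log curve from 100 uM in 0.5% DMSO, duplicates. Readout: TaqMan qRT-PCR for BAD mRNA, housekeeping-normalised (ACTB/GAPDH/POLR2A); gain or loss fitted against DMSO baseline.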

[15] = read-out: Bcl-2 (BAX) gene, BAX (gene 581); test: LTEA_HepaRG_BAX: Life Technologies and Expression Analysis (LTEA) Assay for Bcl-2 (BAX) gene using HepaRG (AID 2283470)
Outline: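 qRT-PCR read-out of BAX mRNA, normalized to three housekeeping genes, after 48 h chemical exposure of human HepaRG cells in serum-free induction medium; eight-point half-log series, top 100 uM, 0.5% DMSO vehicle; bidirectional fit versus DMSO.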

[16] = read-out: adenosine kinase (ADK) gene, ADK (gene 132); test: LTEA_HepaRG_ADK: Life Technologies and Expression Analysis (LTEA) Assay for adenosine kinase (ADK) gene using HepaRG (AID 2283471)
Outline: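 Following 48 h exposure of HepaRG cells in 0.5% DMSO (top concentration 100 uM, duplicate wells), ADK mRNA induction or suppression was measured by qRT-PCR, normalised to ACTB/GAPDH/POLR2A, and fitted bidirectionally relative to vehicle.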

[17] = read-out: Alpha-fetoprotein (AFP) gene, AFP (gene 174); test: LTEA_HepaRG_AFP: Life Technologies and Expression Analysis (LTEA) Assay for Alpha-fetoprotein (AFP) gene using HepaRG (AID 2283472)
Outline: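 qRT-PCR (Fluidigm TaqMan) readout of AFP transcript, normalized to three housekeeping genes, fitted bidirectionally against 0.5% DMSO baseline. HepaRG cells received chemicals for 48 h in serum-free induction medium, top concentration 100 uM, half-log steps.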

[18] = read-out: ABC Transporter (ABCB11), ABCB11 (gene 8647); test: LTEA_HepaRG_ABCB11: Life Technologies and Expression Analysis (LTEA) Assay for ABC Transporter (ABCB11) using HepaRG (AID 2283463)
Outline: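 HepaRG, 48 h exposure, 8-pt half-log CRC top 100 uM, 0.5% DMSO vehicle, duplicates. Readout: TaqMan qRT-PCR of ABCB11 mRNA, housekeeping-normalized (ACTB/GAPDH/POLR2A). Bidirectional fit vs DMSO baseline.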

[19] = read-out: Peroxisomal acyl-coenzyme A oxidase 1 (ACOX1) gene, ACOX1 (gene 51); test: LTEA_HepaRG_ACOX1: Life Technologies and Expression Analysis (LTEA) Assay for Peroxisomal acyl-coenzyme A oxidase 1 (ACOX1) gene using HepaRG (AID 2283467)
Outline: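 HepaRG, 48 h chemical exposure, 8-pt half-log series from 100 uM top, 0.5% DMSO vehicle, duplicates. Readout: ACOX1 mRNA by Fluidigm qRT-PCR, housekeeping-normalized; bidirectional fit vs DMSO baseline.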

Chain of Broad substrate specificity ATP-binding cassette transporter ABCG2 (Homo sapiens) (Q9UNQ0 whole entry, looked up): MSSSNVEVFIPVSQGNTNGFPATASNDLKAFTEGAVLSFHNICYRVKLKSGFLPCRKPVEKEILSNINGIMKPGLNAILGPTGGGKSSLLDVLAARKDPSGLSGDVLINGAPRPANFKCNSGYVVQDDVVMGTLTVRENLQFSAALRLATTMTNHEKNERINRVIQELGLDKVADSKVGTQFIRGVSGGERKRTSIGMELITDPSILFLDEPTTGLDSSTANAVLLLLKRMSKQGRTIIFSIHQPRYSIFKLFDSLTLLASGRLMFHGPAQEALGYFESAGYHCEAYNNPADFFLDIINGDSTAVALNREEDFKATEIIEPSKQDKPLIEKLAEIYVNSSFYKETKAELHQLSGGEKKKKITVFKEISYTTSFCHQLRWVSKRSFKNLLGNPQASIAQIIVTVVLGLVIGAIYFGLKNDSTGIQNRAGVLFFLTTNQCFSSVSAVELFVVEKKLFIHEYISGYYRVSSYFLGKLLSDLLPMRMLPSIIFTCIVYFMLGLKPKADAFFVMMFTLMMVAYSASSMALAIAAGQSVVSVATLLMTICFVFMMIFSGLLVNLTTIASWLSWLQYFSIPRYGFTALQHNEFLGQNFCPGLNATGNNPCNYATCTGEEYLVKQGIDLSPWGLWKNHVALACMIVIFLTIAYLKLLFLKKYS

`CCC(C)(NC(=O)c1cc(Cl)c(C)c(Cl)c1)C(=O)CCl` (configuration not stated) was tested, and the AC50 [1] was 80.2 µM (active), the AC50 [2] was 50.2 µM (active) and the AC50 [3] was 86.5 µM (active). For the same compound, the outcome [4] was “inactive”, the AC50 [5] was 89.8 µM (active) and the outcome [6] was “inactive”. The AC50 [7] was 89.8 µM (active), the outcome [8] was “inactive” and the AC50 [9] was 65.3 µM (active). For the same compound, the AC50 [10] was 89 µM (active), the AC50 [11] was 12.2 µM (active) and the outcome [12] was “inactive”. The outcome [13] was “inactive”, the outcome [14] was “inactive” and the outcome [15] was “inactive”. For the same compound, the AC50 [16] was 92.1 µM (active) and the AC50 [17] was 76 µM (active).
For `COP(=S)(OC)Oc1ccc(SC)c(C)c1`, the outcome [1] was “inactive”, the AC50 [2] was 28.8 µM (active) and the outcome [3] was “inactive”. The outcome [4] was “inactive”, the outcome [5] was “inactive” and the outcome [6] was “inactive”. The outcome [7] was “inactive”, the outcome [8] was “inactive” and the outcome [9] was “inactive”. The outcome [18] was “inactive”, the outcome [10] was “inactive” and the AC50 [11] was 31.8 µM (active). The outcome [12] was “inactive”, the outcome [13] was “inactive” and the outcome [14] was “inactive”. The outcome [15] was “inactive”, the outcome [16] was “inactive” and the AC50 [17] was 10.3 µM (active).
For `CCOC1Oc2ccc(OS(C)(=O)=O)cc2C1(C)C` (configuration not stated), the AC50 [1] was 78.3 µM (active), the AC50 [2] was 50 µM (active) and the outcome [3] was “inactive”. For the same compound, the AC50 [4] was 50 µM (active), the AC50 [5] was 89.7 µM (active) and the outcome [6] was “inactive”. For the same compound, the AC50 [7] was 35.2 µM (active), the outcome [8] was “inactive” and the AC50 [9] was 66.7 µM (active). For the same compound, the AC50 [18] was 73 µM (active), the outcome [10] was “inactive” and the AC50 [11] was 28.2 µM (active). For the same compound, the AC50 [12] was 82.6 µM (active), the AC50 [13] was 43.6 µM (active) and the outcome [14] was “inactive”. The outcome [15] was “inactive”, the outcome [16] was “inactive” and the AC50 [17] was 72.3 µM (active).
For `OCCOc1ccccc1`, the outcome [1] was “inactive”, the AC50 [2] was 35.1 µM (active) and the outcome [3] was “inactive”. The outcome [4] was “inactive”, the outcome [5] was “inactive” and the outcome [6] was “inactive”. The outcome [7] was “inactive”, the outcome [8] was “inactive” and the outcome [9] was “inactive”. The outcome [18] was “inactive”, the outcome [10] was “inactive” and the outcome [11] was “inactive”. The outcome [12] was “inactive”, the outcome [13] was “inactive” and the outcome [14] was “inactive”. For the same compound, the outcome [15] was “inactive”, the outcome [16] was “inactive” and the outcome [17] was “inactive”.
`CCc1ccc(C(=O)NN(C(=O)c2cc(C)cc(C)c2)C(C)(C)C)cc1` was tested, and the AC50 [1] was 81.9 µM (active), the outcome [2] was “inactive” and the outcome [3] was “inactive”. The outcome [4] was “inactive”, the outcome [5] was “inactive” and the outcome [6] was “inactive”. The AC50 [7] was 13.3 µM (active), the outcome [8] was “inactive” and the outcome [9] was “inactive”. The outcome [18] was “inactive”, the outcome [10] was “inactive” and the AC50 [11] was 50 µM (active). For the same compound, the outcome [12] was “inactive”, the AC50 [13] was 50 µM (active) and the outcome [14] was “inactive”. The outcome [15] was “inactive”, the outcome [16] was “inactive” and the AC50 [17] was 50 µM (active).
With `Clc1ccccc1-c1nnc(-c2ccccc2Cl)nn1` the outcome [1] was “inactive”, the AC50 [2] was 12.8 µM (active) and the outcome [3] was “inactive”. The outcome [4] was “inactive”, the outcome [5] was “inactive” and the outcome [6] was “inactive”. For the same compound, the outcome [7] was “inactive”, the outcome [8] was “inactive” and the outcome [9] was “inactive”. The outcome [18] was “inactive”, the AC50 [11] was 5.64 µM (active) and the outcome [12] was “inactive”. For the same compound, the outcome [19] was “inactive”, the outcome [13] was “inactive” and the outcome [14] was “inactive”. For the same compound, the outcome [15] was “inactive”, the outcome [16] was “inactive” and the outcome [17] was “inactive”.
